PubChem BioAssay AID743335 (Broad Institute, 2014)
Activity calls are given as the source filed them.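 How the source made its calls: active means cell killing, with a fitted half-maximal concentration at or below twice the top valid dose tested; inconclusive means flat curve with moderate signal loss, or a poor fit; inactive means effect in the rising direction, plus the rest.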

Assay: HEK293T cytotoxicity, dose response, cytotoxicity control, cell-based, ATP luminescence, dry powder, set 11 (AID 743335)

Row | Compound | outcome
1 | Cc1cnc(NC(=O)c2cc(S(=O)(=O)N3CCCC3)ccc2N2CCCC2)s1 | inactive
2 | CN(C)CCCN(Cc1cc2ccccc2[nH]c1=O)C(=O)Nc1ccccc1 | inactive
3 | Cc1cnc(NC(=O)c2cc(S(=O)(=O)N(C)C)ccc2C2CCCC2)s1 | inactive
4 | Cc1cnc(NC(=O)c2cc(S(=O)(=O)N(C)C)ccc2N(C)C)s1 | inactive
5 | Cc1cnc(NC(=O)c2cc(S(=O)(=O)N3CCCCC3)ccc2N2CCCC2)s1 | inactive
6 | CN(C)S(=O)(=O)c1ccc(N2CCCC2)c(C(=O)Nc2ccccc2)c1 | inactive
7 | CN(C)S(=O)(=O)c1ccc(N2CCCC2)c(C(=O)Nc2cccc(F)c2)c1 | inactive
8 | COc1ccc2nc(NC(=O)c3cc(S(=O)(=O)N(C)C)ccc3N3CCCC3)sc2c1 | inactive
9 | Cc1ccc(NC(=O)c2cc(S(=O)(=O)N(C)C)ccc2N2CCCC2)cc1 | inactive
10 | CN(C)S(=O)(=O)c1ccc(N2CCCC2)c(C(=O)Nc2nc3ccccc3s2)c1 | inactive
11 | Cc1csc(NC(=O)c2cc(S(=O)(=O)N(C)C)ccc2N2CCCC2)n1 | inactive
12 | Cc1cnc(NC(=O)c2cc(S(=O)(=O)N3CCOCC3)ccc2N2CCCC2)s1 | inactive
13 | CN(C)S(=O)(=O)c1ccc(N2CCCC2)c(C(=O)Nc2nccs2)c1 | inactive
14 | CN(C)CCCN(Cc1cc2ccccc2[nH]c1=O)C(=O)NCc1ccccc1 | inactive
15 | CCN(CC)c1ccc(S(=O)(=O)N(C)C)cc1C(=O)Nc1ncc(C)s1 | inactive
16 | Cc1cnc(NC(=O)c2cc(S(=O)(=O)N(C)C)ccc2N2CCC2)s1 | inactive
17 | Cc1cnc(NC(=O)c2cc(S(=O)(=O)N(C)C)ccc2N2CCCC2)s1 | inactive
18 | COc1ccc2sc(NC(=O)c3cc(S(=O)(=O)N(C)C)ccc3N3CCCC3)nc2c1 | inactive
19 | COc1cccc2sc(NC(=O)c3cc(S(=O)(=O)N(C)C)ccc3N3CCCC3)nc12 | inactive
